Results published in PubChem BioAssay (NCI).
About 83,000 compounds went through this panel and 20% of them were active in at least one assay; those are over-represented in the sample as a whole.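 48-hour exposure, single concentration, 96-well plates; percent growth endpoint where 0 means no net growth. Active: below 10.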 Values without a mark were called inactive. The source made the active and inactive calls.

System: HL-60(TB) leukemia
Experiment: NCI-60 one-dose screen, 48 h (100 = growth as untreated, 0 = no growth, -100 = all killed)
Details: 10 µM unless noted

| Compound | growth |
| --- | --- |
| CCN(C(=O)c1cc2ncccc2[nH]1)[C@H]1CCC[C@@H](NCc2cccc(F)c2)C1 | 130% |
| COc1ccc(-c2cc(-c3nnc(SC/C(=N\O)c4ccccc4)n3-c3ccccc3)c3ccccc3n2)cc1 | 94.3% |
| CCn1c(SCc2ccc(C)cc2)nnc1-c1nn(-c2ccc(Cl)cc2Cl)c(-c2ccc(Cl)cc2)c1C | -13.1% (active) |
| CCCCc1ccc(NC(=O)N(CCCl)N=O)cc1 | 98.8% |
| COc1ccc(/C=C(\C#N)c2cc3ccccc3[nH]2)cc1 | 14.8% |
| CCc1c2c(nc3ccc(OC(=O)OCc4ccc(B5OC(C)(C)C(C)(C)O5)cc4)cc13)-c1cc3c(c(=O)n1C2)COC(=O)[C@]3(O)CC | 12% |
| Fc1cc(C(F)(F)F)ccc1-c1cncnc1NC1CCCCCC1 | 86.4% |
| Nc1ccc2c(c1)Cc1cc(Cl)c(Cl)cc1-2 | 53.4% |
| COc1ccc2c(c1)N(CCO)C1=C(C(=O)OC1)C2c1cccc(F)c1 (centres undefined) | -22.7% (active) |
| O=C1C(=O)c2cc([N+](=O)[O-])ccc2-c2ccccc21 | -30% (active) |
| CC/C=C\C/C=C\C[C@H](O)C/C=C1/C(=O)C=C[C@H]1C/C=C\CCC(=O)OC | 1.46% [8.25 µM] (active) |
| CSC1=Nc2c(c(C)c(-c3ccccc3)n2CCCC(=O)O)C2=NC(=O)C[C@H](C)N12 | 93.2% |
| COc1ccc(-c2cc(C#N)c(NNC(C)=O)[nH]2)cc1 | 11.4% |
| O=C1/C(=N/O)CCc2ccccc21 | 59.1% |
